High-throughput results (PubChem BioAssay)
FBW7 act = activators of human E3 ligase FBW7. Q969H0. AlphaScreen FBW7–phospho-cyclin E peptide binding, activator screen. normalized activity (activation), % at 26.1 µM. 650,000 tested, 0.13% active. AID 1259310; in the data active = normalized activity above about 1.9%;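 note: purified mutant Fbw7 with reduced substrate affinity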
TEAD-YAP inh = TEAD-YAP interaction inhibition; HEK-TIYL cells, TEAD-Gal4/YAP UAS-luciferase luminescence; inhibition, % at 9.12 µM; 640,000 tested, 1.4% active; in the data active = inhibition above about 32%;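 note: 0% = median of test compound wells and 100% = reference inhibitor wells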
GPR151 ag = activators of human GPR151. Q8TDV0. activation, % at 11.2 µM. PathHunter beta-arrestin GPR151 cells, luminescence. 650,000 tested, 1% active; in the data active = activation above about 4.9%;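 note: 0% = median of compound wells and 100% = cells with positive control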
MITF inh = inhibitors of human MITF; AlphaScreen MITF homodimerization, bead proximity signal; inhibition, % at 2.6 µM; 650,000 tested, 0.91% active; in the data active = inhibition above about 50%;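 note: 0% = vehicle wells with protein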
An asterisk follows results filed as active. A selection: hits, their analogues and other compounds. The true share with any hit is near 3.5%.

SMILES | FBW7 act | TEAD-YAP inh | GPR151 ag | MITF inh
Cc1ccc2nc(-c3cccc(NC(=S)NC(=O)c4ccco4)c3)oc2c1 | 0.1 | -53.7 | -1.8 | -5.7
CC1=NN(c2ccc([N+](=O)[O-])cc2)C(=O)/C1=C\c1ccc(C)o1 | 0.0 | 1.6 | 2.5 | 80.6*
COc1ccccc1C(=O)Nc1ccc2nc(SCC(=O)NCc3ccccc3)sc2c1 | 0.0 | 52.4* | 0.9 | 1.4
Cc1cc(C)c(C#N)c(SCc2nnc(-c3ccc(Cl)cc3)o2)n1 | -0.1 | 29.0 | -0.7 | 3.9
COc1ccc(-c2cnnc(N/N=C/c3ccc(O)c(OC)c3)n2)cc1 | -0.1 | 35.8* | 1.5 | 9.8
CC1=CC2=NC(=O)/C(=C\c3cc(C)n(-c4ccc(Cl)cc4)c3C)C(=N)N2O1 | 0.2 | 13.0 | 0.1 | 3.5
O=C(Nc1ccccc1F)c1ccc(S(=O)(=O)N2CCc3ccccc3C2)cc1 | -0.1 | 40.3* | 1.9 | 9.4
OC(COCc1ccccc1)Cn1cnc2ccccc21 (stereo unspecified) | 0.2 | -4.6 | 1.8 | 1.5
O=C(N/N=C/c1cc([N+](=O)[O-])ccc1O)c1ccccc1O | -0.5 | 6.8 | 0.0 | 86.7*
CC12CCC(c3nc4nonc4nc31)C2(C)C (stereo unspecified) | -0.1 | 0.9 | 0.1 | 9.9
Cc1oc2cc(OCCN3CCOCC3)ccc2c(=O)c1-c1ccc(Br)cc1 | 0.1 | 36.8* | 0.6 | -2.7
Nc1c(C(=O)NC2CC2)sc2nc(-c3ccc4c(c3)OCO4)ccc12 | 0.1 | 42.1* | -0.5 | 7.3
C#CCOc1ccc(/C=C2/SC(=S)N(CCC(=O)O)C2=O)cc1 | 0.0 | 58.5* | -0.6 | 11.1
Cc1cc(-c2cnc(N3CCOCC3)nc2C2CCCN(C(=O)C3CCCCC3)C2)on1 (stereo unspecified) | -0.1 | 1.6 | -0.1 | -2.1
Cc1ccc(N2C(=O)C3C4c5ccccc5C(C=O)(c5ccccc54)C3C2=O)cc1[N+](=O)[O-] (stereo unspecified) | -0.1 | 34.3* | 1.0 | 7.9
COc1ccc(CC2(CO)CCN(Cc3cccnc3)CC2)cc1 | -0.1 | 6.3 | 1.4 | -5.1
O=C(N(c1cccc(C(F)(F)F)c1)C1C=CS(=O)(=O)C1)C(Cl)(Cl)Cl (stereo unspecified) | -0.1 | 52.9* | -1.0 | -3.4
O=C(O)c1ccc2oc(-c3ccccc3)nc2c1 | -0.1 | 54.6* | -9.3 | 4.2
CCNc1nc(-c2ccc(F)cc2)cs1 | 0.1 | -5.7 | 0.7 | -4.2
O=C1c2ccccc2C(=O)N1N1C(=O)c2cccc3c([N+](=O)[O-])ccc(c23)C1=O | 0.0 | 12.2 | 0.2 | 2.8
O=C(CSc1ccc(-c2cccnc2)nn1)NCc1ccccc1Cl | -0.1 | -2.5 | -0.6 | -9.8
COc1ccc2c(c1)CC(c1nc3cc(-c4ccnc5[nH]ccc45)c(F)cc3[nH]1)CO2 (stereo unspecified) | -0.1 | 50.4* | 0.8 | -7.3
COCCNc1ncnc2scc(-c3ccccc3)c12 | -0.1 | 36.2* | 1.2 | -9.2
CCOC(=O)C1CN(c2ccc([N+](=O)[O-])cc2[N+](=O)[O-])C1 | -0.2 | 55.3* | 0.6 | -10.3
O=C(NCCCN1CCN(c2ccccc2)CC1)c1ccccc1 | 0.0 | -2.7 | 3.4 | 5.7
SMILES | FBW7 act | TEAD-YAP inh | GPR151 ag | MITF inh
c1ccc(-c2nccc(NCC3CCCO3)n2)cc1 (stereo unspecified) | 0.1 | -1.8 | -0.5 | 14.8
COc1ccccc1N1CCN(Cc2cc(Cl)c(O)c3ncccc23)CC1 | -0.2 | 81.9* | -0.8 | 73.7*
Cc1cc(C)c2nc3nc(C)c(C)cc3c(N)c2c1 | -0.2 | 80.5* | -1.8 | 15.7
Cc1cc(-c2nnco2)c(C)n1-c1ccccc1 | -0.1 | -8.1 | 2.4 | 3.4
COC(=O)c1c(-c2ccc(C)c(C)c2)csc1NC(=O)/C=C/C(=O)O | 0.0 | 32.7* | 0.8 | -10.5
O=C(Nc1ccc(F)cc1F)c1ccc(Cl)c([N+](=O)[O-])c1 | 0.0 | 56.0* | -2.0 | 11.5
CC(=O)c1cccc(-c2ccc(Nc3cccc(N(C)C)c3)nc2)c1 | -1.0 | -56.6 | 0.7 | 6.3
COc1ccccc1C1C(C#N)=C(N)Oc2c1sc1ccccc21 (stereo unspecified) | -0.2 | 32.9* | -0.1 | -10.1
CNC(=O)c1ccccc1Nc1ccnc(Nc2ccccn2)c1 | -1.0 | 75.6* | 0.0 | 4.8
CCOc1ccccc1C(=O)Oc1coc(CSc2nc(C)cs2)cc1=O | -0.1 | 1.9 | 1.2 | -15.3
COc1cccc(-n2c(=O)[nH]cc(C(=O)Nc3ccc(F)cc3F)c2=O)c1 | 0.1 | -4.5 | -1.6 | 7.0
COc1ccc(CCNc2nc(Nc3ccc4ncccc4c3)nc3nc[nH]c23)cc1 | 0.1 | 50.3* | 0.0 | 15.4
